PubChem BioAssay
Activity calls are given as the source filed them. No rule for the calls is given here.

These compounds were tested against Pantothenate synthetase (Mycobacterium tuberculosis (strain ATCC 25618 / H37Rv)) (UniProt P9WIL5) (assay: Coupled enzyme confirmation of inhibitors against recombinant Mtb PanC (AID 375;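 also: 0% = full reaction with vehicle and 100% = no enzyme background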)). Settings: coupled enzyme assay; at 10 µM, stronger effect = higher value.
Chain of Pantothenate synthetase (Mycobacterium tuberculosis (strain ATCC 25618 / H37Rv)) (P9WIL5 whole entry, looked up): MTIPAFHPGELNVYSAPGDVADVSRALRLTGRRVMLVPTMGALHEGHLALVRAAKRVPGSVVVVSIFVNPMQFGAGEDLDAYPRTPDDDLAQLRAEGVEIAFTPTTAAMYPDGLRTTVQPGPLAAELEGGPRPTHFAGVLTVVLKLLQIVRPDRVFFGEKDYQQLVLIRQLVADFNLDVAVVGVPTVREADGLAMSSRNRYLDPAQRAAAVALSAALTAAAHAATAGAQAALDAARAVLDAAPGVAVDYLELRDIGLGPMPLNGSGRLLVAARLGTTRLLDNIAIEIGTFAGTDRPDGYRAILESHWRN
With `Cc1nc2nc(SCC(=O)NCc3ccco3)nn2c(C)c1Cc1ccccc1` the inhibition was 0% (inactive).
With `COc1ccc(S(=O)(=O)N2CCC(C(=O)Nc3c(F)cccc3F)CC2)cc1` the inhibition was 2% (inactive).
With `CN(C)CCC=C1c2ccccc2CCc2ccccc21` the inhibition was 0% (inactive).
For `CCOc1ccc(-c2nnc(SCC(=O)N3CCN(c4ccccc4)CC3)o2)cc1`, the inhibition was 0% (inactive).
`O=C(Nc1ccc(S(=O)(=O)N2CCCCCC2)cc1)c1ccco1` was tested, and the inhibition was 2% (inactive).
In the case of `COc1cccc2c1C(=O)c1c(O)c3c(c(O)c1C2=O)C[C@@](O)(C(C)=O)C[C@@H]3O[C@H]1C[C@H](N)[C@H](O)[C@H](C)O1`, the inhibition is reported as 0% (inactive).
For `CC(=O)Nc1nnc(S(N)(=O)=O)s1`, the inhibition was 0% (inactive).
In the case of `Nc1ccc(S(=O)(=O)Nc2ccccn2)cc1`, the inhibition is reported as 0% (inactive).
With `Cc1ccc2c(c1)N(CC(=O)N1CCCCC1c1cccnc1)C(=O)CO2` (stereo not given) the inhibition was 0% (inactive).
For `CSc1oc(-c2ccccc2)nc1S(=O)(=O)c1ccc(F)cc1`, the inhibition was 0% (inactive).
In the case of `O=C(Cn1nc(Cc2ccncc2)c2ccccc2c1=O)N1CCc2ccccc2C1`, the inhibition is reported as 0% (inactive).
With `Cc1cc(C)n(-c2nc(C)nc3sc4c(c23)CCC(C)C4)n1` (stereo not given) the inhibition was 0% (inactive).
For `CC12COC3(C(=O)Nc4ccc(Cl)cn4)CC1CCC32C` (stereo not given), the inhibition was 0% (inactive).
`O=C(NCCCN1CCOCC1)c1cc(-c2ccc(Cl)cc2)on1` was tested, and the inhibition was 4% (inactive).
With `CC1=C(n2nnc3ccccc32)C(c2ccccc2)C(C#N)=C(N)O1` (stereo not given) the inhibition was 5% (inactive).
In the case of `CCOc1ccc(C(=O)Nc2ccc(N3CCN(C)CC3)cc2)cc1Br`, the inhibition is reported as 0% (inactive).
In the case of `O=C(OCCN=C1NS(=O)(=O)c2ccccc21)C1CC(=O)N(c2ccc(Cl)cc2)C1` (stereo not given), the inhibition is reported as 0% (inactive).
`O=C(O)C1CCCCC1C(=O)Nc1ccccn1` (stereo not given) was tested, and the inhibition was 0% (inactive).
In the case of `COCCOC(=O)C1=C(C)OC(N)=C(C#N)C1c1ccc2c(c1)OCO2` (stereo not given), the inhibition is reported as 0% (inactive).
With `Cc1onc(-c2ccccc2Cl)c1C(=O)NCCn1c(C)cc2ccccc21` the inhibition was 8% (inactive).
`Cc1cc(C)c2c(n1)nn1c(N3CCOCC3)cc(C)nc21` was tested, and the inhibition was 0% (inactive).
`CC1(C)CC(=O)C(C=NC(CCC(N)=O)C(=O)O)=C(O)C1` (stereo not given) was tested, and the inhibition was 3% (inactive).
In the case of `CN1CCCN(C(c2ccccc2)c2ccc(Cl)cc2)CC1` (stereo not given), the inhibition is reported as 0% (inactive).
`Cc1cc(=O)oc2cc(OCC#N)ccc12` was tested, and the inhibition was 0% (inactive).
With `Cc1nnc(SCCCn2c(N3CCCCC3)nc3c2c(=O)[nH]c(=O)n3C)s1` the inhibition was 0% (inactive).
In the case of `O=C(CSc1nnc(-c2ccccc2Br)o1)Nc1cccc2ccccc12`, the inhibition is reported as 2% (inactive).
`COc1cc(C2c3c(oc4c(C)cc(C)cc4c3=O)C(=O)N2Cc2cccnc2)ccc1O` (stereo not given) was tested, and the inhibition was 0% (inactive).
For `Cc1cc(C)nc(SCc2nnc(SCC(=O)Nc3ncc(C)s3)n2Cc2ccco2)n1`, the inhibition was 0% (inactive).
With `CCOC(=O)c1[nH]c(C)c(C(=O)N2CCN(c3ccc(F)cc3)CC2)c1C` the inhibition was 0% (inactive).
In the case of `O=C(c1cnccn1)N(c1ccccc1)C1(C(=O)NC2CCCC2)CCCCC1`, the inhibition is reported as 0% (inactive).
For `O=C(c1ccco1)N1CCN(S(=O)(=O)c2ccc(C3CCCCC3)cc2)CC1`, the inhibition was 3% (inactive).
In the case of `O=C(Nc1nccs1)c1ccc(Cl)c(S(=O)(=O)N2CCCCC2)c1`, the inhibition is reported as 0% (inactive).
With `COc1ccc(C2CC(=O)C(C=NCCCN3CCOCC3)=C(O)C2)cc1` (stereo not given) the inhibition was 0% (inactive).
In the case of `O=C(COc1ccccc1F)NC1CC1`, the inhibition is reported as 3% (inactive).
`O=c1c2ccccc2cnn1-c1nc2ccccc2s1` was tested, and the inhibition was 0% (inactive).
For `Cc1ccc(-n2c(=O)[nH]c3c(C(N)=O)nc(CC(C)C)nc32)cc1`, the inhibition was 0% (inactive).
`CCOC(=O)c1[nH]c(C)c(C(=O)NC)c1C` was tested, and the inhibition was 0% (inactive).
For `COc1ccc(S(=O)(=O)N2CCN(S(=O)(=O)c3ccc4c(c3)OCCO4)CC2)cc1C`, the inhibition was 0% (inactive).
With `COC(=O)C(C)Sc1nc2c(c(=O)n1-c1ccccc1)SCC2` (stereo not given) the inhibition was 0% (inactive).
In the case of `c1ccc(C2(Cn3ccc4ccccc43)OCCO2)cc1`, the inhibition is reported as 0% (inactive).
